Measurements reported in the supplement of paper PMC10849652.
The full data set covers some 8,800 targets. This sample favours those with a hit. About 0.5% of all pairs of compound and target were hits.

Experiments:
Test in all cases: log2 fold change, soluble protein after heating vs DMSO (PISA); higher = thermal stabilisation; K562 lysate, 10 uM; active = over 0.2 and 3.5 SD of the protein, either way, in both replicates (recomputed)
erlotinib = compound: C#Cc1cccc(Nc2ncnc3cc(OCCOC)c(OCCOC)cc23)c1 [erlotinib]
How it was run: (§1)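 Values give the log-two fold change in thermal stability against solvent controls, from duplicates. Crude K562 extract at 1 mg/mL protein, made by dounce homogenisation in PBS pH 7.4 with 1 mM MgCl2, was treated with 10 μM compound for 30 min. After 3 min heating across 48°C-58°C, aliquots were pooled, adjusted to 0.5% NP-40 at 4°C and centrifuged at 21,000xg for 90 min. The supernatant was measured by TMTpro 16plex LC-MS/MS with channel sums equalised.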

[1] = compound: C/C(=N\NC(=O)C1=CC(=CC=C1)S(=O)(=O)N2CCOCC2)/C3=C(C=CC(=C3)Cl)O
How it was run: as §1

[2] = compound: C1=CC(=CC=C1C2=NC3=C(N2)C=C(C=C3)C(=O)N)OC4=CC=C(C=C4)Cl
How it was run: as §1

[3] = compound: C1=CC2=C(C=CC(=C2)/C=C\3/C(=O)NC(=NCC4=CC=CS4)S3)N=C1
How it was run: as §1

[4] = compound: C1=CC2=NC=CN=C2C=C1/C=C/3\C(=O)NC(=O)S3
How it was run: as §1

[5] = compound: C1=CC=C(C=C1)C2=NC(=C(N2)C3=CC=NC=C3)C4=CC(=C(C=C4)Cl)O
How it was run: as §1

[6] = compound: C1=CC=C2C(=C1)C3=NNC4=CC=CC(=C43)C2=O
How it was run: as §1

[7] = compound: C1CCN(C1)C(=O)NC2=CC=CC(=C2)NC3=NC=C(C(=N3)NCCC4=CN=CN4)Br
How it was run: as §1

[8] = compound: C1CN(CCC1(CC2=CC=C(C=C2)Cl)N)C3=NC=NC4=C3C=CN4
How it was run: as §1

IRAK-1-4 Inhibitor I = compound: C1COCCN1CCN2C3=CC=CC=C3N=C2NC(=O)C4=CC(=CC=C4)[N+](=O)[O-] [IRAK-1-4 Inhibitor I]
How it was run: as §1

ibrutinib = compound: C=CC(=O)N1CCC[C@@H](n2nc(-c3ccc(Oc4ccccc4)cc3)c3c(N)ncnc32)C1 [ibrutinib]
How it was run: as §1

[9] = compound: CC(=O)c1cnc2ccc(-c3cc(Cl)c(O)c(Cl)c3)nc2c1N[C@H]1CC[C@H](CN(C)C)CC1
How it was run: as §1

ralimetinib = compound: CC(C)(C)Cn1c(N)nc2ccc(-c3[nH]c(C(C)(C)C)nc3-c3ccc(F)cc3)nc21 [ralimetinib]
How it was run: as §1

[10] = compound: CC(C)(O)CC(=O)NCCn1ccc2ncnc(Nc3ccc(Oc4cccc(C(F)(F)F)c4)c(Cl)c3)c21
How it was run: as §1

[11] = compound: CC(C)C1=C2N=C(C=C(N2N=C1)NCC3=CC=CC=C3)NCCCCCCN
How it was run: as §1

[12] = compound: CC1=C(C(CC(=O)N1)C2=CC=C(C=C2)C(F)(F)F)C(=O)NC3=C(C=C4C(=C3)C=NN4)F
How it was run: as §1

[13] = compound: CC1=C(C2=C(C=C1)C(=O)C3=CC=CC=C3N2CCCN)C
How it was run: as §1

[14] = compound: CC1=C(C=C(C=C1)NC(=O)C2=CC(=CC=C2)C(C)(C)C#N)NC3=CC4=C(C=C3)N=CN(C4=O)C
How it was run: as §1

[15] = compound: CC1=C(C=C(C=C1)NC(=O)C2=CC(=CC=C2)N(C)C)NC(=O)C3=CC=C(C=C3)O
How it was run: as §1

[16] = compound: CC1=CC=C(C=C1)SC2=C3C=C(SC3=CN=C2)C(=O)N
How it was run: as §1

Measured: log2 fold change

CSNK2A2 (UniProt P19784)
inactive: erlotinib 0 | [1] -0.209 | [2] -0.015 | [3] 0.383 | [5] 0.032 | [6] 0.375 | [7] 0.277 | [8] 0.024 | IRAK-1-4 Inhibitor I 0.022 | ibrutinib -0.015 | ralimetinib 0.012 | [10] -0.014 | [11] -0.01 | [12] -0.046 | [13] 0.185 | [14] -0.017 | [15] 0.003 | [16] 0
active: [4] 0.699 | [9] 0.666

DENND6A (UniProt Q8IWF6)
inactive: erlotinib -0.019 | [1] 0.232 | [2] 0.004 | [3] 0.073 | [4] 0.048 | [5] 0.024 | [6] 0.003 | [7] 0.029 | [8] 0.083 | IRAK-1-4 Inhibitor I 0.025 | ibrutinib 0.014 | [9] 0.064 | ralimetinib 0.052 | [10] -0.047 | [11] 0.037 | [12] 0.002 | [13] -0.03 | [14] 0.001 | [15] 0.022 | [16] 0.051

COG7 (UniProt P83436)
inactive: erlotinib 0.026 | [1] -0.007 | [2] -0.025 | [3] 0.034 | [4] 0.012 | [5] 0.006 | [6] -0.037 | [7] -0.022 | [8] 0.05 | IRAK-1-4 Inhibitor I -0.039 | ibrutinib -0.04 | [9] -0.012 | ralimetinib 0.03 | [10] 0.006 | [11] -0.049 | [12] -0.034 | [13] -0.001 | [14] -0.029 | [15] 0.058 | [16] -0.007

DIAPH3 (UniProt Q9NSV4)
inactive: erlotinib 0.042 | [1] 0.07 | [2] -0.022 | [3] 0.05 | [4] 0.074 | [5] 0.045 | [6] -0.066 | [7] -0.04 | [8] -0.082 | IRAK-1-4 Inhibitor I -0.041 | ibrutinib 0.012 | [9] 0.093 | ralimetinib 0.086 | [10] -0.032 | [11] -0.066 | [12] 0.043 | [13] 0.005 | [14] -0.011 | [15] 0.038 | [16] -0.035

CMIP (UniProt Q8IY22)
inactive: erlotinib 0.003 | [1] 0.05 | [2] -0.008 | [3] 0.055 | [4] 0.035 | [5] 0.023 | [6] -0.067 | [7] -0.001 | [8] -0.023 | IRAK-1-4 Inhibitor I -0.011 | ibrutinib 0.057 | [9] 0.024 | ralimetinib 0 | [10] 0.004 | [11] -0.011 | [12] 0.001 | [13] -0.021 | [14] 0 | [15] 0.029 | [16] 0.004

CUX1 isoform 3 (UniProt P39880)
Sequence of UniProt P39880 (P39880 whole entry, looked up): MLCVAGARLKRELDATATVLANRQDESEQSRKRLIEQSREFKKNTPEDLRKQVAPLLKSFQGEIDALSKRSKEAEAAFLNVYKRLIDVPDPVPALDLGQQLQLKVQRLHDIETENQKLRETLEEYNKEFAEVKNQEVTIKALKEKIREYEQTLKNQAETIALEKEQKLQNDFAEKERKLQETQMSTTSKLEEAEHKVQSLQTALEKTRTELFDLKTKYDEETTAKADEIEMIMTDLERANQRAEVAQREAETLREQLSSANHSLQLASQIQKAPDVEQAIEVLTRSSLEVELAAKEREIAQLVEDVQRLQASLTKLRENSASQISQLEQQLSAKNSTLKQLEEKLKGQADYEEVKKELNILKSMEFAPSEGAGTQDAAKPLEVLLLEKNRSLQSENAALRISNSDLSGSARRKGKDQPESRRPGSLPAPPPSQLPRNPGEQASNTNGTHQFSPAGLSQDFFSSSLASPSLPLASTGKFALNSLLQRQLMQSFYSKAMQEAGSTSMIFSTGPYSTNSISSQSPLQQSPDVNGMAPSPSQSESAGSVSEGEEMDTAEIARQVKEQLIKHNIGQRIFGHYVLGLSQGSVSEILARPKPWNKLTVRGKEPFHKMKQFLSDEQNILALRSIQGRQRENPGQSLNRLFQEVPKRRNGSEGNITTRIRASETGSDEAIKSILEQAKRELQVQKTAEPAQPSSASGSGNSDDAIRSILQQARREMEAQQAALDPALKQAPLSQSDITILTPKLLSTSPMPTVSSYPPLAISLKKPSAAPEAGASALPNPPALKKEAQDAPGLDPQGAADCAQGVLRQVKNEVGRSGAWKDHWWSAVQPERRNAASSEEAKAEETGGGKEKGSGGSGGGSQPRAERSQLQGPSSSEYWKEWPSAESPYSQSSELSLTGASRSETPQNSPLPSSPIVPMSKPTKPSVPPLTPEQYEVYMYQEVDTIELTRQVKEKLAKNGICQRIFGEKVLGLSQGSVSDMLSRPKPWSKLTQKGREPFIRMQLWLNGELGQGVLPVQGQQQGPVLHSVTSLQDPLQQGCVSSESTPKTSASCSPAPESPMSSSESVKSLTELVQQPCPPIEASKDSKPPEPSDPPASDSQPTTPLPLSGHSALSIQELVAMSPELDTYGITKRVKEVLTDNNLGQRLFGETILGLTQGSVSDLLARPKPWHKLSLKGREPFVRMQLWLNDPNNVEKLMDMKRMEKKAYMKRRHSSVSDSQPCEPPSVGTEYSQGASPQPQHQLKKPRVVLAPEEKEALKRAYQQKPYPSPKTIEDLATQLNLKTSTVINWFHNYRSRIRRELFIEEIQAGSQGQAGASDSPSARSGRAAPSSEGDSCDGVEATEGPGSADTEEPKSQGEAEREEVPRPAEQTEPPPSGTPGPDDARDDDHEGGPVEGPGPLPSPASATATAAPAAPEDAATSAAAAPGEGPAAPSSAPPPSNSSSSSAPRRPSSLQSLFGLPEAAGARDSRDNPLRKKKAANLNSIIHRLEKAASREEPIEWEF
inactive: erlotinib -0.015 | [1] -0.017 | [2] -0.007 | [3] 0.03 | [4] -0.049 | [5] -0.039 | [6] 0.003 | [7] -0.004 | [8] 0.07 | IRAK-1-4 Inhibitor I 0.014 | ibrutinib 0.073 | [9] 0.002 | ralimetinib 0.003 | [10] -0.061 | [11] 0.017 | [12] -0.022 | [13] 0.003 | [14] -0.051 | [15] 0.012 | [16] 0.005

DMXL1 (UniProt Q9Y485)
Sequence of UniProt Q9Y485 (Q9Y485 whole entry, looked up): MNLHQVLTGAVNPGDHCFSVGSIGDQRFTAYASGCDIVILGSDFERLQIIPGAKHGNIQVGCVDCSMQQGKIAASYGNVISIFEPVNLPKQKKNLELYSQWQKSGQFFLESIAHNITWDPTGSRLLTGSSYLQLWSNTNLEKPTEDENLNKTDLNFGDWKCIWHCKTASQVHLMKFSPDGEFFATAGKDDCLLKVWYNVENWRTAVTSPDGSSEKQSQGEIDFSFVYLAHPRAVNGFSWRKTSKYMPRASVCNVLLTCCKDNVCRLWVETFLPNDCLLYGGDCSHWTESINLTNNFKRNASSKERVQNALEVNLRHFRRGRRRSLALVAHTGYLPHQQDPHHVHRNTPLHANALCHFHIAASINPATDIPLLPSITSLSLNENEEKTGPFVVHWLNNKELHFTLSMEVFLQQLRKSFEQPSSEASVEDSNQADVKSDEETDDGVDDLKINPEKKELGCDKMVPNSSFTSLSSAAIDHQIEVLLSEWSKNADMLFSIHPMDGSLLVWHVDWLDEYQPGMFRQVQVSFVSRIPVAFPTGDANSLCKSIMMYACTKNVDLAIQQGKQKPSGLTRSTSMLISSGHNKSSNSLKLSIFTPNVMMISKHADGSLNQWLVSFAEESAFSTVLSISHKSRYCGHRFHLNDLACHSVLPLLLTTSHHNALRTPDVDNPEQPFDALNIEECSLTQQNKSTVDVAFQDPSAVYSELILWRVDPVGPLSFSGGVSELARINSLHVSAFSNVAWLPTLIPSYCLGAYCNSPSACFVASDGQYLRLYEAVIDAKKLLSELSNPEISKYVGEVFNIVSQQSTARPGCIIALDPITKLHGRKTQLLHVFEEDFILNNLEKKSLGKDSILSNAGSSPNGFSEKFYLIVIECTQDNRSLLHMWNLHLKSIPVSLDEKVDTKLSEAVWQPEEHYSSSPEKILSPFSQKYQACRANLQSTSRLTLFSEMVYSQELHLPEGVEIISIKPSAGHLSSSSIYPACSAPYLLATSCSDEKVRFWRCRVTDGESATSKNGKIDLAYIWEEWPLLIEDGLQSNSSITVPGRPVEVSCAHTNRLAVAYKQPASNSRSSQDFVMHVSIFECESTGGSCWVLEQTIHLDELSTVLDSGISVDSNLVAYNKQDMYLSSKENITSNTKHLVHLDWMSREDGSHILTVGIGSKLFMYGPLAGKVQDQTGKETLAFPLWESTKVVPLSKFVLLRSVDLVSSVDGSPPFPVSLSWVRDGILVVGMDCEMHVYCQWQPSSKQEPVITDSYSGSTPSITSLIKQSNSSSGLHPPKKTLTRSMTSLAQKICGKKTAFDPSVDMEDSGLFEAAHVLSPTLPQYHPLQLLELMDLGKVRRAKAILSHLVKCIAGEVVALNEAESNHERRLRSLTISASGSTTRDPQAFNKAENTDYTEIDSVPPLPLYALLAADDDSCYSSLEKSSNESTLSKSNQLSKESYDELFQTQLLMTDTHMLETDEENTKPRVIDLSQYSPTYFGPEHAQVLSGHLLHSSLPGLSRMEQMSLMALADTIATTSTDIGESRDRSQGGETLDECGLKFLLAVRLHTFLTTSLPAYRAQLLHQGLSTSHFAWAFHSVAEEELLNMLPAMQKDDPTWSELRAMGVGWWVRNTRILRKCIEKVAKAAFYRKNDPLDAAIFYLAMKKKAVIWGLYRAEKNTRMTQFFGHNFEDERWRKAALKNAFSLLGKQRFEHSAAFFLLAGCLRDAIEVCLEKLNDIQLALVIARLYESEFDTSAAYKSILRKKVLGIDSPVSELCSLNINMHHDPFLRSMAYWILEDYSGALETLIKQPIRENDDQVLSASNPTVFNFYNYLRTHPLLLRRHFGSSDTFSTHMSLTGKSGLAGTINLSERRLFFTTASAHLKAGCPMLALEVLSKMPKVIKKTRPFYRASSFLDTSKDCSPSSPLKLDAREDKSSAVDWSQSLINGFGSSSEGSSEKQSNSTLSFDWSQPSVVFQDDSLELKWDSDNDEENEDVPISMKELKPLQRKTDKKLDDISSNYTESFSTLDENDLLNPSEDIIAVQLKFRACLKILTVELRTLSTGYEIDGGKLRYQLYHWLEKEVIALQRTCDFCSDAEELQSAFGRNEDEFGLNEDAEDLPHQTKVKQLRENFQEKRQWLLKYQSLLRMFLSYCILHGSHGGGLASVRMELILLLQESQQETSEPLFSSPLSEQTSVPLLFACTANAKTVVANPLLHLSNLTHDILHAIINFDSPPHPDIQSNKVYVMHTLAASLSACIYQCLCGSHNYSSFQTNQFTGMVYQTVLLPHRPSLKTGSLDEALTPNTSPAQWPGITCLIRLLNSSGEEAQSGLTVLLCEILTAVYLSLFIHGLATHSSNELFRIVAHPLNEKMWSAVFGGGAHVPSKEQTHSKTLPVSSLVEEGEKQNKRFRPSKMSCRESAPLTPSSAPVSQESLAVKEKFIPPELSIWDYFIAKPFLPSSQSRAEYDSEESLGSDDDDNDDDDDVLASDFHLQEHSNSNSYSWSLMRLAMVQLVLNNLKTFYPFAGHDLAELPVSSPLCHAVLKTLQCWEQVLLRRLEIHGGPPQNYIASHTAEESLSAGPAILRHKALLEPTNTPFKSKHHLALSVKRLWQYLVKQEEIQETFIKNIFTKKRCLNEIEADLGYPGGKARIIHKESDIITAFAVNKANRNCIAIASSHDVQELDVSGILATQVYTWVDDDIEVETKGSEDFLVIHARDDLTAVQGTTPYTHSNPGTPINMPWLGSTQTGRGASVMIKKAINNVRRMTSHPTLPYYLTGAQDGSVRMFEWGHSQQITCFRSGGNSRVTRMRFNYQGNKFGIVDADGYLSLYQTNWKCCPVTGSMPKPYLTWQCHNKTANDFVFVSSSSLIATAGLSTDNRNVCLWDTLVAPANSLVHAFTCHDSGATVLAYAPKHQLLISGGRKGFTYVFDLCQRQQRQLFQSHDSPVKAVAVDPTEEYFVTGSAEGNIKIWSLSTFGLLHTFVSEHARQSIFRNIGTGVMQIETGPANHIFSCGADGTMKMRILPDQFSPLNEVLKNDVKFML
inactive: erlotinib 0.006 | [1] 0.016 | [2] -0.015 | [3] -0.017 | [4] -0.024 | [5] -0.008 | [6] -0.026 | [7] -0.013 | [8] -0.001 | IRAK-1-4 Inhibitor I 0.016 | ibrutinib -0.02 | [9] -0.025 | ralimetinib 0.021 | [10] -0.012 | [11] 0.016 | [12] -0.001 | [13] -0.024 | [14] 0 | [15] 0.064 | [16] -0.026

CSNK2B (UniProt P67870)
Sequence of UniProt P67870 (P67870 whole entry, looked up): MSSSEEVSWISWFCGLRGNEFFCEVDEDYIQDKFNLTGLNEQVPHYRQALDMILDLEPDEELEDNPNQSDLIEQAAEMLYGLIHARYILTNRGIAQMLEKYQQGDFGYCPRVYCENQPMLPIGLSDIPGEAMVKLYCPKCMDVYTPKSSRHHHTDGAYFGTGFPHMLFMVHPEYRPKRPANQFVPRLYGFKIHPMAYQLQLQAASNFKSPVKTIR
active: [4] 0.33 | [9] 0.408
inactive: erlotinib 0.045 | [1] -0.107 | [2] -0.039 | [3] 0.151 | [5] -0.012 | [6] 0.198 | [7] 0.145 | [8] 0.041 | IRAK-1-4 Inhibitor I 0.021 | ibrutinib -0.004 | ralimetinib 0.003 | [10] -0.013 | [11] 0 | [12] -0.054 | [13] 0.114 | [14] -0.004 | [15] -0.015 | [16] -0.016

CTNNBL1 (UniProt Q8WYA6)
inactive: erlotinib 0.023 | [1] 0.052 | [2] 0.023 | [3] 0.018 | [4] 0.015 | [5] 0.103 | [6] -0.033 | [7] -0.042 | [8] -0.033 | IRAK-1-4 Inhibitor I 0.088 | ibrutinib 0 | [9] 0.047 | ralimetinib -0.095 | [10] -0.169 | [11] 0.017 | [12] -0.051 | [13] -0.04 | [14] 0.015 | [15] 0.056 | [16] 0.01

CNOT6L (UniProt Q96LI5)
inactive: erlotinib -0.011 | [1] 0 | [2] 0.007 | [3] -0.02 | [4] 0.007 | [5] -0.04 | [6] -0.042 | [7] -0.018 | [8] -0.012 | IRAK-1-4 Inhibitor I 0.002 | ibrutinib 0.02 | [9] 0.015 | ralimetinib 0.037 | [10] -0.06 | [11] -0.05 | [12] 0.064 | [13] -0.07 | [14] 0.008 | [15] -0.041 | [16] 0.016

CMBL (UniProt Q96DG6)
Sequence of UniProt Q96DG6 (Q96DG6 whole entry, looked up): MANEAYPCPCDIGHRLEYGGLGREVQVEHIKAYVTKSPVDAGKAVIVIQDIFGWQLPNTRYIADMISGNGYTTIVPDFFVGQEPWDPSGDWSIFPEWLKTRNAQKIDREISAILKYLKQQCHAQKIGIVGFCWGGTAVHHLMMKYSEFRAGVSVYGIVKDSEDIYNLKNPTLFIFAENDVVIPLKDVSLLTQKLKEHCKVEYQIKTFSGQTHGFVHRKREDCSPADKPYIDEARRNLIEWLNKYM
inactive: erlotinib 0.026 | [1] 0.047 | [2] -0.03 | [3] -0.031 | [4] 0.01 | [5] -0.002 | [6] 0.045 | [7] 0.006 | [8] -0.002 | IRAK-1-4 Inhibitor I 0.025 | ibrutinib -0.059 | ralimetinib 0.018 | [10] -0.009 | [11] -0.056 | [12] -0.082 | [13] 0 | [14] 0.014 | [15] -0.04 | [16] -0.011
active: [9] 0.22

CHMP4A isoform 2 (UniProt Q9BY43)
inactive: erlotinib -0.046 | [1] 0.008 | [2] 0.018 | [3] -0.01 | [4] -0.018 | [5] 0.021 | [6] 0.033 | [7] 0.014 | [8] -0.007 | IRAK-1-4 Inhibitor I -0.016 | ibrutinib -0.002 | [9] 0.011 | ralimetinib 0.03 | [10] -0.041 | [11] 0.036 | [12] 0.011 | [13] -0.02 | [14] 0.036 | [15] -0.03 | [16] -0.007

CIP2A (UniProt Q8TCG1)
inactive: erlotinib 0.057 | [1] 0.18 | [2] -0.086 | [3] 0.034 | [4] -0.019 | [5] 0.019 | [6] -0.11 | [7] -0.002 | [8] 0.02 | IRAK-1-4 Inhibitor I 0.007 | ibrutinib 0.022 | [9] 0.001 | ralimetinib 0.052 | [10] -0.046 | [11] -0.03 | [12] 0.009 | [13] 0.003 | [14] 0 | [15] 0.059 | [16] -0.033

DFFB (UniProt O76075)
inactive: erlotinib -0.055 | [1] 0.062 | [2] 0.071 | [3] 0.048 | [4] 0.084 | [5] 0.047 | [6] 0 | [7] 0.013 | [8] -0.019 | IRAK-1-4 Inhibitor I 0.008 | ibrutinib 0.076 | [9] -0.01 | ralimetinib 0.054 | [10] -0.068 | [11] -0.027 | [12] 0.044 | [13] 0.08 | [14] 0.033 | [15] -0.07 | [16] -0.039

CHORDC1 (UniProt Q9UHD1)
inactive: erlotinib 0.015 | [1] 0.007 | [2] 0.017 | [3] 0.001 | [4] 0.004 | [5] 0.002 | [6] 0.005 | [7] -0.007 | [8] 0.015 | IRAK-1-4 Inhibitor I -0.016 | ibrutinib -0.002 | [9] 0.004 | ralimetinib -0.009 | [10] -0.001 | [11] -0.032 | [12] -0.009 | [13] 0.001 | [14] 0.023 | [15] 0.033 | [16] 0.006

CKS1B (UniProt P61024)
Sequence of UniProt P61024 (P61024 whole entry, looked up): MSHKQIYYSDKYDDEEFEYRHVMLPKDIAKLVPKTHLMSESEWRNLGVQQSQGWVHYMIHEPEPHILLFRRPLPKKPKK
inactive: erlotinib -0.058 | [1] -0.097 | [2] -0.037 | [3] 0.042 | [4] 0.008 | [5] 0.121 | [6] 0.092 | [7] 0.038 | [8] -0.012 | IRAK-1-4 Inhibitor I -0.018 | ibrutinib 0.049 | [9] 0.01 | ralimetinib -0.161 | [10] -0.034 | [11] 0.011 | [12] 0.055 | [13] 0 | [14] -0.059 | [15] 0.003 | [16] -0.012
